Test in all cases: DAPPL (digital affinity profiling via proximity ligation, sequencing); 10 mM Tris-HCl pH 7.5, 50 mM NaCl, 1 mM DTT, 4% glycerol, room temperature, 30 min; GST-TFs on glutathione beads, 16-mer random dsDNA library, 0.1% formaldehyde crosslink after washing; high values mean tight binding
One test has as its target T1, FEV (Homo sapiens, UniProt Q99581 1-238).
T1 sequence: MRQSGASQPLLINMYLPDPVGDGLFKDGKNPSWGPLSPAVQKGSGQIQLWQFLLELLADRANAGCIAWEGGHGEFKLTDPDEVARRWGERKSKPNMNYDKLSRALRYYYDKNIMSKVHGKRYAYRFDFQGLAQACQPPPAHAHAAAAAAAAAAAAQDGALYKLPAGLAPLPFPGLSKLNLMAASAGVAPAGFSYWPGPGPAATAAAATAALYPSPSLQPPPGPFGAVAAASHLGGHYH
Particulars: protein: recombinant; tags: N-terminal GST; dsDNA, one strand shown. An outline of the steps:
(§1)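 Binding signal is given per hexamer as its read frequency for a factor divided by its frequency in the tag-only sample. GST-fused human transcription factors were expressed in yeast, captured on glutathione beads, barcoded with DNA and pooled with that sample, then incubated with 200 nmole of a 16-mer random double-stranded DNA library in Tris/NaCl/DTT/glycerol buffer for 30 min at room temperature. The pools were then washed, crosslinked, proximity-ligated, amplified by PCR and sequenced on an Illumina NextSeq500.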

A further test deals with ETV5 (Homo sapiens, UniProt P41161 1-510). The note with it: protein: recombinant; tags: N-terminal GST; dsDNA, one strand shown. Summed up:
as §1

The target in another test is HSF1 (Homo sapiens, UniProt Q00613 1-529). Particulars: protein: recombinant; tags: N-terminal GST; chain copies: 3; dsDNA, one strand shown. Summed up: as §1
Chain of HSF1 (Q00613 whole entry): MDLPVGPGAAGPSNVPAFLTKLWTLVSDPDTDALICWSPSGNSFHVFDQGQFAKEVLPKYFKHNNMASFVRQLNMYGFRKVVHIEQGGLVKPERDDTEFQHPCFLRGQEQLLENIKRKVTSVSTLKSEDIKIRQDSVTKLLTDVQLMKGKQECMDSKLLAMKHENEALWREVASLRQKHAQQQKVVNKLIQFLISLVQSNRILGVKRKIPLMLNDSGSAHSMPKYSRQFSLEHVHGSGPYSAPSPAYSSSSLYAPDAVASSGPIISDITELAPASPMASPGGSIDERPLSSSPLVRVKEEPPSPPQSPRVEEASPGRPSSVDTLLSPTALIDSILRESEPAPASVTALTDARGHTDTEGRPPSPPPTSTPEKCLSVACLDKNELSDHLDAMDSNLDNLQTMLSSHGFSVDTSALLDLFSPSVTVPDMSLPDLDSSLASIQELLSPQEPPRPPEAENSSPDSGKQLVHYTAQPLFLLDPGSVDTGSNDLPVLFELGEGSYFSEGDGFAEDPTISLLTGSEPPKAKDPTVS
Another test deals with T2, SPIC (Homo sapiens, UniProt Q8N5J4 1-248).
T2 sequence: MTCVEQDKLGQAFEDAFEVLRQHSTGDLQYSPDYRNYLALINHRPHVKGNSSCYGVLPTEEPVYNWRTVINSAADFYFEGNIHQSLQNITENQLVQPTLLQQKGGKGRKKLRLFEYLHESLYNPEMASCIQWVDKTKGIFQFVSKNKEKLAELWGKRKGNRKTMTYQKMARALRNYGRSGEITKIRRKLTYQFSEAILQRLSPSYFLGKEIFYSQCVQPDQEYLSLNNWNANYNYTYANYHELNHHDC
The note with it: protein: recombinant; tags: N-terminal GST; dsDNA, one strand shown. Summed up:
as §1

Another test has as its target ELF4 (Homo sapiens, UniProt Q99607 1-663). The note with it: protein: recombinant; tags: N-terminal GST; dsDNA, one strand shown. Summed up: as §1
For a further test, the target named is T3, ELK4 (Homo sapiens, UniProt P28324-2 1-405).
T3 sequence: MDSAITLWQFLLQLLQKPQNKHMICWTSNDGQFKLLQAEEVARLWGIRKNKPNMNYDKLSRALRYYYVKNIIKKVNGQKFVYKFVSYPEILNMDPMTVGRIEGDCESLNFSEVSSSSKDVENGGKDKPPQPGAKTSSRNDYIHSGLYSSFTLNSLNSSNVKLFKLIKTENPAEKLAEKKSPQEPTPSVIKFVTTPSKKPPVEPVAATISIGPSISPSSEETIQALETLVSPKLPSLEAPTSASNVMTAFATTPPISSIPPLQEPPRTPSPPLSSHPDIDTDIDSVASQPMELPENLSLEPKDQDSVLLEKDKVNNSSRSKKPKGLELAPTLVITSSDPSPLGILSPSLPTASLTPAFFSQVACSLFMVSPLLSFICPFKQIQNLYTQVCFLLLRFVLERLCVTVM
The note with it: protein: recombinant; tags: N-terminal GST; dsDNA, one strand shown. Summed up:
as §1

The target in another test is T4, ETV2 (Homo sapiens, UniProt O00321 1-342).
T4 sequence: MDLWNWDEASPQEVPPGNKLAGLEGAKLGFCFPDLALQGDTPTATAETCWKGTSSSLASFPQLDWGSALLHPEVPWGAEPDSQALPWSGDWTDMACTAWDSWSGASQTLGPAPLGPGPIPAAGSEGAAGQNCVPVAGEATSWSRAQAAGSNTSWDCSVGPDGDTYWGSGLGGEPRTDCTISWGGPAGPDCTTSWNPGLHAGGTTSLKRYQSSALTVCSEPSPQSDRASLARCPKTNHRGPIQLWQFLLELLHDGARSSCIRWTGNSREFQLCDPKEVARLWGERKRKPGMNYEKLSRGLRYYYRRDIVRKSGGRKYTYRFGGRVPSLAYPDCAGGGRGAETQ
The note with it: protein: recombinant; tags: N-terminal GST; dsDNA, one strand shown. Summed up: as §1

The next test deals with T5, ELF3 (Homo sapiens, UniProt P78545 1-371).
T5 sequence: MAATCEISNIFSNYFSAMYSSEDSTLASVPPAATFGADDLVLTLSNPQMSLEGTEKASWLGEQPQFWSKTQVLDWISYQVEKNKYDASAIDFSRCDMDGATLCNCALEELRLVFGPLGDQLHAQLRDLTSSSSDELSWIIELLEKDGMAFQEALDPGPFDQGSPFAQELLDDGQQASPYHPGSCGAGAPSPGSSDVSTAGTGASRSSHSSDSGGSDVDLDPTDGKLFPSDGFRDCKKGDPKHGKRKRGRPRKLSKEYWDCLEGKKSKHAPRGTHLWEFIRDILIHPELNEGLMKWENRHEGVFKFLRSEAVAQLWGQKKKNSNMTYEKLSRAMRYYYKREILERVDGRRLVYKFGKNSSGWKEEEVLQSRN
The note with it: protein: recombinant; tags: N-terminal GST; dsDNA, one strand shown. Summed up:
as §1

The target of another test is CRX (Homo sapiens, UniProt O43186 1-299). The note with it: protein: recombinant; tags: N-terminal GST; dsDNA, one strand shown. An outline of the steps: as §1
Chain of CRX (O43186 whole entry): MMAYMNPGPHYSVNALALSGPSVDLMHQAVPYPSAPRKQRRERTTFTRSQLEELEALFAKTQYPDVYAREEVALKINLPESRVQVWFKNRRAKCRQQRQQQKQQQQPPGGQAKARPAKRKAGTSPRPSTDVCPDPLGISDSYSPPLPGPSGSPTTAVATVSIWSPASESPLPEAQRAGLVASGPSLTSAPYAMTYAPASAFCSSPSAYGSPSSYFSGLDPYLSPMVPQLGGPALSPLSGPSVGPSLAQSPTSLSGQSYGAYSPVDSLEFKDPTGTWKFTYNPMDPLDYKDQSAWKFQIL
For another test, the target named is ETV1 (Homo sapiens, UniProt P50549 1-477). Particulars: protein: recombinant; tags: N-terminal GST; dsDNA, one strand shown. An outline of the steps: as §1
Chain of ETV1 (P50549 whole entry): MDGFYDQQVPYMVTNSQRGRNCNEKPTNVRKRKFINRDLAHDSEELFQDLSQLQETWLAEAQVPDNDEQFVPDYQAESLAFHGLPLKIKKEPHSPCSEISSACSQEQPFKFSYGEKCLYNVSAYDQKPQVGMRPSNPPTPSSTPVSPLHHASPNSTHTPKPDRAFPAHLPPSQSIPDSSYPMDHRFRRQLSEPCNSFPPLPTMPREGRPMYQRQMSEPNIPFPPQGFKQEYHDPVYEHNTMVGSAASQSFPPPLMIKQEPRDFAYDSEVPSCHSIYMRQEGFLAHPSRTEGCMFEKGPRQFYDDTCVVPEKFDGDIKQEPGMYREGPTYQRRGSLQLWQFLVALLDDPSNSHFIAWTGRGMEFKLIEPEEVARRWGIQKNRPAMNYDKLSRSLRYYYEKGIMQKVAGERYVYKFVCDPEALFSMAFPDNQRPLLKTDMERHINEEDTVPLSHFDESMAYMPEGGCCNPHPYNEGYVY
The next test has as its target T6, ERF (Homo sapiens, UniProt P50548 1-548).
T6 sequence: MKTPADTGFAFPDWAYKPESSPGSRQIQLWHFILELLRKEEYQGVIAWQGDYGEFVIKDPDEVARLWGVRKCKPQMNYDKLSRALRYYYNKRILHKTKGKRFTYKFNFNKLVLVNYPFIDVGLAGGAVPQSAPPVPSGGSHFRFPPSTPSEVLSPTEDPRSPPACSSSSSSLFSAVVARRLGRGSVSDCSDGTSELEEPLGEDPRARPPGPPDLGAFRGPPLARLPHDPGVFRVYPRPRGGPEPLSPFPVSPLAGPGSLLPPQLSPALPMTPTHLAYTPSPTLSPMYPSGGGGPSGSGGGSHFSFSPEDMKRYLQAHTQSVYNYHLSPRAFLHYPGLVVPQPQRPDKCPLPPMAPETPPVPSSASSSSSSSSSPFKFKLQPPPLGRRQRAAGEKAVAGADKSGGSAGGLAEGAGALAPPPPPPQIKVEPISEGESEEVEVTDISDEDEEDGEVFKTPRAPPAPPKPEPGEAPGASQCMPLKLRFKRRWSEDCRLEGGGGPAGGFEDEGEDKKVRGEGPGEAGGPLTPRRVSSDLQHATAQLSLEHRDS
The note with it: protein: recombinant; tags: N-terminal GST; dsDNA, one strand shown. Summed up:
as §1

The target of a further test is T7, ETV3L (Homo sapiens, UniProt Q6ZN32 1-361).
T7 sequence: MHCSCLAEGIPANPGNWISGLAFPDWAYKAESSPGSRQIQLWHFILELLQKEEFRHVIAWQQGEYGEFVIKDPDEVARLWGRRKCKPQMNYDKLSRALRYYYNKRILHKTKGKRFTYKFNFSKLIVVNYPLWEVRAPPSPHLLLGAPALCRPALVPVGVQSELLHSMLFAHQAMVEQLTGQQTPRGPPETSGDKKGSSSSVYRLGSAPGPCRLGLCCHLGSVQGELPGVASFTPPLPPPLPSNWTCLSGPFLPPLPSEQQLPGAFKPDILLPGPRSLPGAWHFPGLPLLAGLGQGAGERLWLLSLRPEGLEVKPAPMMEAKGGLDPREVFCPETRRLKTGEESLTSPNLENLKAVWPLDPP
The note with it: protein: recombinant; tags: N-terminal GST; dsDNA, one strand shown. An outline of the steps: as §1

A further test addresses T8, ETS2 (Homo sapiens, UniProt P15036 1-469).
T8 sequence: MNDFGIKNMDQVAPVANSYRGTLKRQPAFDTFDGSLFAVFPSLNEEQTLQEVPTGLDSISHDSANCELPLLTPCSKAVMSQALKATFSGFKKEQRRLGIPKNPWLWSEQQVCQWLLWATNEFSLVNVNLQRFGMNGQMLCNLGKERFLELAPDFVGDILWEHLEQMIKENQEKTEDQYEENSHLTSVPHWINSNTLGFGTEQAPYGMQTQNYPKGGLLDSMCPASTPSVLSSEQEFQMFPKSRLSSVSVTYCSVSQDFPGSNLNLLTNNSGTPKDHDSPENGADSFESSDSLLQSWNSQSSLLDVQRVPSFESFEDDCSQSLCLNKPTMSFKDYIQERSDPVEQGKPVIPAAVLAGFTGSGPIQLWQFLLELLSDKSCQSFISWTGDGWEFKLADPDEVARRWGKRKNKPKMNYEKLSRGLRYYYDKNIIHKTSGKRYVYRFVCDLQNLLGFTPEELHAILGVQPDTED
Particulars: protein: recombinant; tags: N-terminal GST; dsDNA, one strand shown. Summed up:
as §1

In another test the target is T9, SPDEF (Homo sapiens, UniProt O95238 1-335).
T9 sequence: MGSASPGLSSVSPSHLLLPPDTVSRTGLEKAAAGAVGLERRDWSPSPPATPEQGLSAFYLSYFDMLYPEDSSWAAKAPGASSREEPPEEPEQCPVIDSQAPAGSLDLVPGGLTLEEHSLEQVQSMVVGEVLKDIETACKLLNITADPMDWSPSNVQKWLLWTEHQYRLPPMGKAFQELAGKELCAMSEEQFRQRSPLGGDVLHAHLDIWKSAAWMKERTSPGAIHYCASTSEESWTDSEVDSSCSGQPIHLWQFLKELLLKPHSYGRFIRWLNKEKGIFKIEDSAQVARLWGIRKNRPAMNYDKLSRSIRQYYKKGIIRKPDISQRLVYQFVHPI
The note with it: protein: recombinant; tags: N-terminal GST; dsDNA, one strand shown. An outline of the steps: as §1

In another test the target is T10, ETV7 (Homo sapiens, UniProt Q9Y603 1-341).
T10 sequence: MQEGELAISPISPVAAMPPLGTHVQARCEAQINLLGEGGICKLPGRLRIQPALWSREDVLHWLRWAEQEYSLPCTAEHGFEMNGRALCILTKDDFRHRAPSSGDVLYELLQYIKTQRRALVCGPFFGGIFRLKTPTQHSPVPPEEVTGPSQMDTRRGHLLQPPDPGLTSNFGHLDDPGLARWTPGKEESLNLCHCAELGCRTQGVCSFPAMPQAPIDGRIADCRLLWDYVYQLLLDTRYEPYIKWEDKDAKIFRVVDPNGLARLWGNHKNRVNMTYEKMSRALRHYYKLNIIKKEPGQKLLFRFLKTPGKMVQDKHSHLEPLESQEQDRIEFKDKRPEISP
The note with it: protein: recombinant; tags: N-terminal GST; dsDNA, one strand shown. Summed up:
as §1

In a further test the target is T11, ELF5 (Homo sapiens, UniProt Q9UKW6-2 1-255).
T11 sequence: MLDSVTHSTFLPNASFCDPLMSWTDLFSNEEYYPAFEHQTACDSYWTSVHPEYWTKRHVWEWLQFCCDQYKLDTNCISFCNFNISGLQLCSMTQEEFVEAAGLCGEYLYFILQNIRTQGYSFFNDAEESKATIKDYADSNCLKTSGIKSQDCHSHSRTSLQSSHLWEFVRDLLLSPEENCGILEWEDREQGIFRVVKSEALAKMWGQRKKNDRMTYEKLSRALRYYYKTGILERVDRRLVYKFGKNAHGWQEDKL
Particulars: protein: recombinant; tags: N-terminal GST; dsDNA, one strand shown. Summed up:
as §1

For the next test, the target named is T12, ETV3 (Homo sapiens, UniProt P41162-2 1-143).
T12 sequence: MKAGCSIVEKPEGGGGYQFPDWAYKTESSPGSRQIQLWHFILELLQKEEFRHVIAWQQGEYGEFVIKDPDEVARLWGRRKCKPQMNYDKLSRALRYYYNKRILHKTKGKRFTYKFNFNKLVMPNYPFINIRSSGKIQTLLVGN
The note with it: protein: recombinant; tags: N-terminal GST; dsDNA, one strand shown. An outline of the steps:
as §1

A further test addresses ETV6 (Homo sapiens, UniProt P41212 1-452). The note with it: protein: recombinant; tags: N-terminal GST; dsDNA, one strand shown. Summed up:
as §1

Chain of ELF4 (Q99607 whole entry): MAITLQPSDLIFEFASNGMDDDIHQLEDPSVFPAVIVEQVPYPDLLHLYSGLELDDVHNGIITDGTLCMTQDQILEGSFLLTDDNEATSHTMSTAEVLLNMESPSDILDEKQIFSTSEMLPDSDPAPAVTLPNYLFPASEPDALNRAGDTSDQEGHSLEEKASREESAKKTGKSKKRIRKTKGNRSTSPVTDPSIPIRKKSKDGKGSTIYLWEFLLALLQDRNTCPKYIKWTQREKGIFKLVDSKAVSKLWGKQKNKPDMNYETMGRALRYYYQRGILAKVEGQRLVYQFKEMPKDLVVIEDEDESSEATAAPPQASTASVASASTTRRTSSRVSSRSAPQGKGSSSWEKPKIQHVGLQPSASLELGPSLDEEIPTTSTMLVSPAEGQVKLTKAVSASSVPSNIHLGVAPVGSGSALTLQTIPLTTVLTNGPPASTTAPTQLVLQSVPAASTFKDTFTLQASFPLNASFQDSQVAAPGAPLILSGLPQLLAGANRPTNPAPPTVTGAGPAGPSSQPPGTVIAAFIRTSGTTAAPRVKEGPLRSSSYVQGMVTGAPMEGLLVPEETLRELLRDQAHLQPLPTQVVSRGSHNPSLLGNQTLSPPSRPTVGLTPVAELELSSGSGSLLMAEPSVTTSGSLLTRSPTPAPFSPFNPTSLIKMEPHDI
Chain of ETV5 (P41161 whole entry): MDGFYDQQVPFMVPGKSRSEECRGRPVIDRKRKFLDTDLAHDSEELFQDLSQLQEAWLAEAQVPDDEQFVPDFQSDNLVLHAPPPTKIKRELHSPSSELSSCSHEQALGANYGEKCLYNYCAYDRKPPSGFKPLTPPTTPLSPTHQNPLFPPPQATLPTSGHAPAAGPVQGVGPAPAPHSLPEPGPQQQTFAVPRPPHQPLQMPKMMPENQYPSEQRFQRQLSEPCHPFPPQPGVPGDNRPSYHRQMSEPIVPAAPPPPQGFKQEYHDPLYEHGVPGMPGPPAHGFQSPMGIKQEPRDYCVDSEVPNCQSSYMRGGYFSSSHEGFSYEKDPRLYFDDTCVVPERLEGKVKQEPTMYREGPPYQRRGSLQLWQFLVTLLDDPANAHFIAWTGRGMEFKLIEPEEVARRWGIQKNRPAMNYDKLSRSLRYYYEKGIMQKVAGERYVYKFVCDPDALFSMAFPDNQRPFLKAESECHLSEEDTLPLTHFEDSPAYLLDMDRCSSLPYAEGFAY
Chain of ETV6 (P41212 whole entry): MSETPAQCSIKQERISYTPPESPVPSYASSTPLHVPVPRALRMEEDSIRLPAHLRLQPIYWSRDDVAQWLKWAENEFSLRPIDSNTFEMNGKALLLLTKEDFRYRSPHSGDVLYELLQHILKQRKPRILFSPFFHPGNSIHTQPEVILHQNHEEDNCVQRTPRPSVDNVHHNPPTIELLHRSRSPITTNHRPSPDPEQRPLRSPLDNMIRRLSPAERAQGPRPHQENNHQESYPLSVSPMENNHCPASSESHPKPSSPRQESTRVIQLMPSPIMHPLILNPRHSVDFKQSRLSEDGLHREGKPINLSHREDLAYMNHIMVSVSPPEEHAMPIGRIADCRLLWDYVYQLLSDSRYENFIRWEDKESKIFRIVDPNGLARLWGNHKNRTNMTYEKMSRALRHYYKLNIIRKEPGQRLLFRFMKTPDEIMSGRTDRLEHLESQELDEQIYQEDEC

With TGCTCG, the binding signal was 1.23 fold enrichment (6-mer frequency, TF over GST control) with FEV; 1.31 fold enrichment (6-mer frequency, TF over GST control) with ETV5; 1.56 fold enrichment (6-mer frequency, TF over GST control) in the test with HSF1; 1.33 fold enrichment (6-mer frequency, TF over GST control) with SPIC; 1.24 fold enrichment (6-mer frequency, TF over GST control) with ELF4; 1.26 fold enrichment (6-mer frequency, TF over GST control) with ELK4. The binding signal with ETV2 is 1.21 fold enrichment (6-mer frequency, TF over GST control); with ELF3, 1.28 fold enrichment (6-mer frequency, TF over GST control); in the test with CRX, 1.17 fold enrichment (6-mer frequency, TF over GST control); in the test with ETV1 it was 1.28 fold enrichment (6-mer frequency, TF over GST control); in the test with ERF, 1.38 fold enrichment (6-mer frequency, TF over GST control); with ETV3L it was 1.46 fold enrichment (6-mer frequency, TF over GST control). Further, the binding signal with ETS2 is 1.29 fold enrichment (6-mer frequency, TF over GST control); in the test with SPDEF it was 1.07 fold enrichment (6-mer frequency, TF over GST control); with ETV7, 1.18 fold enrichment (6-mer frequency, TF over GST control); with ELF5, 1.18 fold enrichment (6-mer frequency, TF over GST control); with ETV3, 1.3 fold enrichment (6-mer frequency, TF over GST control); with ETV6 it was 1.31 fold enrichment (6-mer frequency, TF over GST control).

The record behind these values is publication PMC7862700, “An all-to-all approach to the identification of sequence-specific readers for epigenetic DNA modifications on cytosine”.
